Reference: PubChem BioAssay (NCATS)
A number with no mark means an inactive call. Records with an inconclusive call do not appear. Entries that show only a call come without a potency. Active and inactive are the calls of the source. Unless noted, calls follow the shape of the dose curve; as a rule, active = well fitted curve in the direction sought with a large enough effect; inconclusive = small, poorly fitted or top-dose-only effect, or another doubt; inactive = no such curve, though single readings can be large; an effect the other way counts as inactive or inconclusive.

Experiments:
[1] = molecular target: Cytochrome P450 1A2 (Homo sapiens) (UniProt P05177); test: p450-cyp1a2 (AID 410; calls by dose curve; also: potency is read from the fitted curve at half-maximal effect)
Chain of Cytochrome P450 1A2 (Homo sapiens) (P05177 whole entry, looked up): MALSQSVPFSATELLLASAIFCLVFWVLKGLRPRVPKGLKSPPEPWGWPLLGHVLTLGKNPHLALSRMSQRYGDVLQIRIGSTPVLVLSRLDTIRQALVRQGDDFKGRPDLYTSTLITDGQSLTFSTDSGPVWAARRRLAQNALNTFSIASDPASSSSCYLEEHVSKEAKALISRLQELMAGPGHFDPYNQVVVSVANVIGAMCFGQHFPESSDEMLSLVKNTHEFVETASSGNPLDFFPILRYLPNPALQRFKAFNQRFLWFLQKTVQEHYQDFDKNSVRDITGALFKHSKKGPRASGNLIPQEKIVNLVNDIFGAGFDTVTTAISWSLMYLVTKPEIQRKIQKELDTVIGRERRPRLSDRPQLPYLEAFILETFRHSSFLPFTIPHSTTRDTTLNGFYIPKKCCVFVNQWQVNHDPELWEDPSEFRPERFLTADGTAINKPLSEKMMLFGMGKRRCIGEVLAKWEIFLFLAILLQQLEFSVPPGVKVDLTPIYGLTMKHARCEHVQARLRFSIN
Procedure, shortened: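 Human CYP1A2 (20nM) demethylated Luciferin-ME at its Km (100uM) in 100mM KPO4. After 10 min compound preincubation, NADPH regeneration ran the reaction 60 min at room temperature. Luciferin was read by luminescence, normalized to 57 uM furafylline.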

[2] = molecular target: Glucocorticoid receptor (Homo sapiens) (UniProt P04150); test: GR-GFP Redistribution (AID 450;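 active = compounds whose dose series gives a full or clear partial fitted curve of increased nuclear translocation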; also: potency is read from the fitted curve at half-maximal effect)
Chain of Glucocorticoid receptor (Homo sapiens) (P04150 whole entry, looked up, the tested form may be a part): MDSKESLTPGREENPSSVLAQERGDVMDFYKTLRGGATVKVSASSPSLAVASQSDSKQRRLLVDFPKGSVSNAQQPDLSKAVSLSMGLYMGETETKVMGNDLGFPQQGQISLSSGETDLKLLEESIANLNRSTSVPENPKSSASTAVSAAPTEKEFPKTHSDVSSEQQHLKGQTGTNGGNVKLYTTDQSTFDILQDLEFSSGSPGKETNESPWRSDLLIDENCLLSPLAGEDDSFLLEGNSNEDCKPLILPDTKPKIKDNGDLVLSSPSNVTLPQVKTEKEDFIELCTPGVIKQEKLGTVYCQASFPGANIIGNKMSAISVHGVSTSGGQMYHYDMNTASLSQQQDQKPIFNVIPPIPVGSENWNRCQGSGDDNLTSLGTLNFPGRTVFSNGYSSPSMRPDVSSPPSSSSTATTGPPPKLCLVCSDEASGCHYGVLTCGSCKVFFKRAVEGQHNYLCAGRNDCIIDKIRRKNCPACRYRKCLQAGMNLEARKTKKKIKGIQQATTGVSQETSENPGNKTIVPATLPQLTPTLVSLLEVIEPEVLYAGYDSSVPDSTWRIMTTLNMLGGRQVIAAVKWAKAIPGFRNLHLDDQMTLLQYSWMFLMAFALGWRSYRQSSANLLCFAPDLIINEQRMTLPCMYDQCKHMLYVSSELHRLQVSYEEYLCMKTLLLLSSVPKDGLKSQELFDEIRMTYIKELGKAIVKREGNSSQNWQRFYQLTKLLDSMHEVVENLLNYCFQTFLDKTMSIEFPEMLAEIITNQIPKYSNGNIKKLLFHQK

[3] = molecular target: Glucocorticoid receptor (Homo sapiens) (UniProt P04150); test: GR-EFC Redistribution (AID 451; calls by dose curve; also: potency is read from the fitted curve at half-maximal effect); conditions: CHO-K1 GR-EFC translocation, beta-gal luminescence, 2 h
Procedure, shortened: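 Translocation of GR-ED fusion to nuclear EA restores b-gal, read by luminescence after 1 h room-temperature detection. Engineered CHO-K1 biosensor cells, 1,000/well, exposed 2 h at 37 C to titrations up to 46 uM final.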

[4] = molecular target: Mitogen-activated protein kinase 10 (Mus musculus) (UniProt Q61831); test: JNK3 AlphaScreen Assay (AID 530; active = well fitted curve in either direction with a large enough effect, not every such curve was filed as active;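 also: kinase came from lysate of stimulated human HepG2 cells; signal reports phosphorylation of biotinylated GST-cJun 1-79 at Ser73 with 10 µM ATP; series mostly up to about 57 µM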)
Procedure, shortened: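 Room-temperature AlphaScreen kinase assay; pre-activated HepG2 lysate as JNK3 source, biotin-GST-cJun(1-79) substrate, 10 uM ATP, compound 15 min preincubation.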

[5] = molecular target: 3',5'-cyclic-AMP phosphodiesterase 4B (Homo sapiens) (UniProt Q07343); test: qHTS Assay for Inhibitors of PDE-IV (AID 607; active = well fitted activation curve with a large enough effect in the main read-out, with a control signal flat, not every such curve was filed as active)
Chain of 3',5'-cyclic-AMP phosphodiesterase 4B (Homo sapiens) (Q07343 whole entry, looked up): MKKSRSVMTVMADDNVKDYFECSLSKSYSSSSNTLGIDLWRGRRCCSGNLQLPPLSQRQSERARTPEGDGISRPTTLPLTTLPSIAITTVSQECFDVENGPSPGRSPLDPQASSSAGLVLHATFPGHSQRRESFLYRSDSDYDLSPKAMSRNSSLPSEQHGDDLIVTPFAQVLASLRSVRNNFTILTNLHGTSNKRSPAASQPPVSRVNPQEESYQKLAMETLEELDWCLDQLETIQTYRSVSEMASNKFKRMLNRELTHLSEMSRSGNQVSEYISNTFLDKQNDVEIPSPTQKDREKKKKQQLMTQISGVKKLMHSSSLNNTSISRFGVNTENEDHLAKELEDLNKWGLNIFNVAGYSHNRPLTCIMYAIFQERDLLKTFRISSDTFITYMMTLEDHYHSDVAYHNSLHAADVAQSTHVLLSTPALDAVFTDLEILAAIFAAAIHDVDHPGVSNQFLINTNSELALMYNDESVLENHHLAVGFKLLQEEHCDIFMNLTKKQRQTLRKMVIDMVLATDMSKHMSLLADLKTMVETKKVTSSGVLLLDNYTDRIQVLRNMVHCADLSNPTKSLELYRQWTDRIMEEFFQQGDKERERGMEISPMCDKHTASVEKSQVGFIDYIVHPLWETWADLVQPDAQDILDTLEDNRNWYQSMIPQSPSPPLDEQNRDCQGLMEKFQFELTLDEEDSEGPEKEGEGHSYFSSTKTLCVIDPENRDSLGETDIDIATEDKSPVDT
Procedure, shortened: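 HEK293 ACTOne cells with CNG channel (1000/well), endogenous PDE4; membrane potential dye, compounds up to 22.9 uM final. Fluorescence Ex 535/Em 590; RO 20-1724 (100 uM final) as reference.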

[6] = molecular target: Cytochrome P450 2C9 (Homo sapiens) (UniProt P11712); test: qHTS Assay for Inhibitors and Substrates of Cytochrome P450 2C9 (AID 883); also: nearly all actives have a fitted effect of over 60% in size; also: potency is read from the fitted curve at half-maximal effect
Chain of Cytochrome P450 2C9 (Homo sapiens) (P11712 whole entry, looked up): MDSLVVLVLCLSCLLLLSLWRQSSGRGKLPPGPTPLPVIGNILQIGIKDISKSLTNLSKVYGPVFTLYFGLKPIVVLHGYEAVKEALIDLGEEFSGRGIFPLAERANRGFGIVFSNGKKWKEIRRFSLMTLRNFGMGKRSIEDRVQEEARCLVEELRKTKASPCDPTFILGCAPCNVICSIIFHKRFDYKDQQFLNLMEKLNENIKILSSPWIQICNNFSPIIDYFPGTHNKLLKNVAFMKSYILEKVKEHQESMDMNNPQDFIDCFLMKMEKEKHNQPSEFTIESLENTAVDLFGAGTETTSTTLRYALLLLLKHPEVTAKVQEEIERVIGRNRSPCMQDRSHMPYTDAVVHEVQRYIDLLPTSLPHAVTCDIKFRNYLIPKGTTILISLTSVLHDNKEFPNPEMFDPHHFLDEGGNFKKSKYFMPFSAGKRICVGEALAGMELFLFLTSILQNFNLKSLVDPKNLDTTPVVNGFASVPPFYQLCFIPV
Procedure, shortened: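 Turnover of Luciferin-H (100uM, KM) by 10nM human CYP2C9 was measured over 60 min at 37C with NADPH regeneration; inhibitors and some substrates reduce luminescence. Data normalized to sulphaphenazole 57uM.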

[7] = molecular target: Cytochrome P450 2C19 (Homo sapiens) (UniProt P33261); test: qHTS Assay for Inhibitors and Substrates of Cytochrome P450 2C19 (AID 899); also: nearly all actives have a fitted effect of over 60% in size; also: potency is read from the fitted curve at half-maximal effect
Chain of Cytochrome P450 2C19 (Homo sapiens) (P33261 whole entry, looked up): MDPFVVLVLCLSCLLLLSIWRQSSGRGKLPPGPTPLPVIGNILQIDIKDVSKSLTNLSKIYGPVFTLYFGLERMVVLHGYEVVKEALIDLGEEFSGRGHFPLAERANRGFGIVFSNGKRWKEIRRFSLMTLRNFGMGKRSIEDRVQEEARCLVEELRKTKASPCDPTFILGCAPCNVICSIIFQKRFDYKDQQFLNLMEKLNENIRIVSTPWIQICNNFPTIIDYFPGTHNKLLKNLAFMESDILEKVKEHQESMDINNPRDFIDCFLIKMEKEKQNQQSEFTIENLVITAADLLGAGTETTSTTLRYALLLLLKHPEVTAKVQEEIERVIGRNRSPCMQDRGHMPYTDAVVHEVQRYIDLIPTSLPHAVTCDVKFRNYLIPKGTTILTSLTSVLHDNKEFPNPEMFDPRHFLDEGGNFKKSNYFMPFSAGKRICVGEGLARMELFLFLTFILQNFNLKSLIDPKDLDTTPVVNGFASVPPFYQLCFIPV
Procedure, shortened: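 Reactions contain 5nM enzyme, 10uM Luciferin-H EGE (KM) and 50mM KPO4; compound preincubates 10 min at 37C, NADPH regeneration starts turnover for 60 min. Luminescence after detection reagent gives activity.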

[8] = molecular target: Cytochrome P450 2D6 (Homo sapiens) (UniProt P10635); test: qHTS Assay for Inhibitors and Substrates of Cytochrome P450 2D6 (AID 891); also: nearly all actives have a fitted effect of over 60% in size; also: potency is read from the fitted curve at half-maximal effect
Chain of Cytochrome P450 2D6 (Homo sapiens) (P10635 whole entry, looked up): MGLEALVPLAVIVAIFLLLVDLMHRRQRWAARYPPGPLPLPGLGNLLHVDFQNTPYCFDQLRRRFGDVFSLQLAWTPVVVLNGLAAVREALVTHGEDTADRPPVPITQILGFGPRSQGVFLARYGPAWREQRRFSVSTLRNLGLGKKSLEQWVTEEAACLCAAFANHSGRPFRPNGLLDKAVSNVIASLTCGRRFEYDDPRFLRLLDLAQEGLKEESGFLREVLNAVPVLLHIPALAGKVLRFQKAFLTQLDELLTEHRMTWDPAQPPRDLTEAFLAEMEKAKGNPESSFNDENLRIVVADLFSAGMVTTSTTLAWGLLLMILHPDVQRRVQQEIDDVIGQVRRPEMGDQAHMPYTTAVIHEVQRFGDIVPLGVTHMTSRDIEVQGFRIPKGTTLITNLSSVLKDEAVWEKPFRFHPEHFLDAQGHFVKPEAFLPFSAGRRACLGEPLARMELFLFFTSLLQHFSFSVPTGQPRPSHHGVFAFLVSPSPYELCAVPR
Procedure, shortened: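 Human CYP2D6 (5 nM) with 30 uM Luciferin-ME EGE (at Km) in 100 mM KPO4, compound preincubated 10 min, then NADPH regeneration system for 60 min at room temperature. Luciferin read by luminescence; normalized to 1.43 uM quinidine.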

[9] = molecular target: Cytochrome P450 3A4 (Homo sapiens) (UniProt P08684); test: qHTS Assay for Activators of Cytochrome P450 3A4 (AID 885); also: nearly all actives have a fitted effect of over 65% in size
Chain of Cytochrome P450 3A4 (Homo sapiens) (P08684 whole entry, looked up): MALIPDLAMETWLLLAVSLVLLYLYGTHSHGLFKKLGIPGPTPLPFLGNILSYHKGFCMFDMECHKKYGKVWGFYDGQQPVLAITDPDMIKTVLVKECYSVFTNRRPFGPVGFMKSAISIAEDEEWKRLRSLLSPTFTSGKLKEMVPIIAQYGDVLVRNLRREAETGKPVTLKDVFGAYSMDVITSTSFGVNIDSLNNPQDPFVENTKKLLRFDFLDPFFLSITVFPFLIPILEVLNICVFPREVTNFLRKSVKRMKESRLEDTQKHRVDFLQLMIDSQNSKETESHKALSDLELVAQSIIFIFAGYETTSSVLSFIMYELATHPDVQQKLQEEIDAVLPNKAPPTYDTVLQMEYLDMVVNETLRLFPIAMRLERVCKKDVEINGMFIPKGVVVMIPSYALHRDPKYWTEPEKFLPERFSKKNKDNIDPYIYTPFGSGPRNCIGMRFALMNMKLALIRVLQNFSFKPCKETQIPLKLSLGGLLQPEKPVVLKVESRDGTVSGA
Procedure, shortened: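 Human CYP3A4 (20 nM) with Luciferin-PPXE at 25 uM (its KM) in 200 mM KPO4; 10 min compound preincubation, then NADPH regeneration and 60 min reaction at RT. Luciferin read by luminescence; normalized to 57 uM ketoconazole full inhibition.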

[10] = molecular target: DNA dC->dU-editing enzyme APOBEC-3G (Homo sapiens) (UniProt Q9HC16); test: qHTS for inhibitors of Vif-A3G interactions: Validation (AID 588379)
Chain of DNA dC->dU-editing enzyme APOBEC-3G (Homo sapiens) (Q9HC16 whole entry, looked up): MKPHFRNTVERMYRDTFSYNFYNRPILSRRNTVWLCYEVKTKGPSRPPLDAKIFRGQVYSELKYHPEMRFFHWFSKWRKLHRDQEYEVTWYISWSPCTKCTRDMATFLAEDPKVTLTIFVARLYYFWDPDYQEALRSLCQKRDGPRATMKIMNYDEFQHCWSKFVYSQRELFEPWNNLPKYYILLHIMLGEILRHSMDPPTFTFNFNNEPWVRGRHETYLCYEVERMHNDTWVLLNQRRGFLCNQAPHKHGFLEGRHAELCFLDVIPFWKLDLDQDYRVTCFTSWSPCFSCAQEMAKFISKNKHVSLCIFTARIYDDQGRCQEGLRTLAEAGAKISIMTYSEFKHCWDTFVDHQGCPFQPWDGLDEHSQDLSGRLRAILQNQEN
Procedure, shortened: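 HeLa cells stably expressing Vif and A3G-eYFP, 700 cells/well, incubated overnight at 37 deg C, then exposed to compound overnight at 37 deg C. Inhibition of Vif-mediated degradation read as increased yellow fluorescence (Ex 488/Em 500-530) by laser-scanning cytometry.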

[11] = molecular target: Cytochrome P450 3A4 (Homo sapiens) (UniProt P08684); test: qHTS Assay for Inhibitors and Substrates of Cytochrome P450 3A4 (AID 884); also: nearly all actives have a fitted effect of over 50% in size; also: potency is read from the fitted curve at half-maximal effect
Procedure, shortened: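 20 nM human CYP3A4 with 25 uM Luciferin-PPXE (at KM) in 200 mM KPO4, preincubated 10 min with compound; NADPH regeneration started a 60 min RT reaction. Luciferin detected by luminescence, normalized to 57 uM ketoconazole as full inhibition.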

Compound	Potency [1]	Potency [2] [µM]	Potency [3] [µM]	Potency [4]	Potency [5]	Potency [6]	Potency [7]	Potency [8]	Potency [9]	outcome [10]	Potency [11]
C/C(=C\CNc1ncnc2c1ncn2[C@@H]1O[C@@H](CO)[C@@H](O)[C@H]1O)CO	inactive	> 46	> 46	inactive	inactive	inactive	inactive				
C=C1CC[C@H]2C(C)(C)[C@H](O)CC[C@]2(C)[C@@H]1COc1ccc2ccc(=O)oc2c1	31.6 µM (active)	> 46	> 46	inactive		3.98 µM (active)	6.31 µM (active)	inactive			
CC[C@@H]1[C@H]2CCCCN3[C@@H]2[C@@H](C[C@H]3[C@@H]2C[C@H](C)C(=O)O2)[C@@H]2[C@H]1OC(=O)[C@H]2C	25.1 µM (active)	> 46	> 46	inactive	inactive	inactive	inactive				
COc1cccc(-c2oc3ccccc3c(=O)c2O)c1	0.2 µM (active)	> 46	> 46		inactive	12.6 µM (active)			inactive	inactive	
COc1ccc([C@@H]2CC(=O)c3c(O)cc(O[C@@H]4O[C@@H](CO[C@@H]5O[C@@H](C)[C@@H](O)[C@@H](O)[C@H]5O)[C@@H](O)[C@@H](O)[C@H]4O)cc3O2)cc1O	inactive	> 46	> 46	inactive	inactive	inactive	inactive				
COc1ccc(-c2coc3ccc(O[C@@H]4O[C@@H](COC(C)=O)[C@@H](OC(C)=O)[C@@H](OC(C)=O)[C@H]4OC(C)=O)cc3c2=O)cc1	inactive	> 46	> 46	inactive	inactive		inactive	inactive			
COc1ccc(-c2oc3cc(OC)c(OC(C)=O)c(OC)c3c(=O)c2OC)cc1OC(C)=O	12.6 µM (active)	> 46	> 46				inactive		inactive	inactive	
OC[C@@H]1O[C@@H](n2cnc3c(NCc4ccco4)ncnc32)[C@H](O)[C@H]1O	inactive	> 46	> 46	inactive	inactive	inactive	inactive				
CCCCCCCCCCCCCCCCOC[C@@H](COCC(F)(F)F)OP(=O)(O)OCO	inactive	> 46	> 46	inactive	inactive			inactive			
COc1ccccc1C[C@@H](Cc1nc2ccccc2[nH]1)c1nc2ccccc2[nH]1	10 µM (active)	> 46	> 46	inactive	inactive	12.6 µM (active)	1.58 µM (active)	0.01 µM (active)			
O[C@@H]1CC[C@H]2Cc3ccccc3N=C21	15.8 µM (active)	> 46	> 46	inactive	inactive	inactive	inactive				
COc1cc2oc(-c3ccccc3)cc(=O)c2cc1OC	0.2 µM (active)	> 46	> 46		inactive	inactive		inactive	inactive	inactive	
O=c1cc(-c2ccccc2O)oc2c(O)c(O)ccc12	2.51 µM (active)	> 46	> 46		inactive	1.26 µM (active)	1.26 µM (active)	15.8 µM (active)	inactive	inactive	
COc1cc(-c2cc(=O)c3ccccc3o2)ccc1O	0.0794 µM (active)	> 46	> 46		inactive	6.31 µM (active)	6.31 µM (active)		inactive	inactive	15.8 µM (active)
C=C1CC[C@@H]2O[C@]2(C)CC[C@@H]2[C@H]1CC2(C)C	15.8 µM (active)	> 46	> 46	inactive		25.1 µM (active)					
C[C@H](O)[C@H](O)[C@@H](O)c1cnc2nc(N)[nH]c(=O)c2n1	inactive	> 46	> 46	inactive	inactive	inactive	inactive	inactive			
C[C@H]1[C@H](C)CC[C@@]2(C(=O)O)CC[C@]3(C)C(=CC[C@H]4[C@@]5(C)C[C@@H](O)[C@H](O)[C@@](C)(CO)[C@@H]5CC[C@@]43C)[C@@H]12	inactive	> 46	> 46	inactive	inactive	inactive	inactive	inactive			

Compound	Potency [1]	Potency [2] [µM]	Potency [3] [µM]	Potency [4]	Potency [5]	Potency [6]	Potency [7]	Potency [8]	Potency [9]	outcome [10]	Potency [11]
O=c1c(O)c(-c2ccc(O)c(O)c2)oc2c(OC[C@H]3O[C@@H](O)[C@@H](O)[C@H](O)[C@@H]3O)c(O)cc(O)c12	inactive	> 46	> 46		inactive	inactive	inactive				
Cc1c(-c2ccccc2)oc2cc(O)ccc2c1=O	0.251 µM (active)	> 46	> 46			2.51 µM (active)		inactive	inactive	inactive	15.8 µM (active)
O=c1cc(-c2ccccc2O)oc2ccc3ccccc3c12	1 µM (active)	> 46	> 46					20 µM (active)	inactive	inactive	
Cc1ccc2oc(-c3ccccc3)c(O)c(=O)c2c1	0.398 µM (active)	> 46	> 46		inactive	inactive	inactive	inactive		inactive	inactive
CC1(C)CC[C@]2(C(=O)O)CC[C@]3(C)C(=CC[C@@H]4[C@@]5(C)CC[C@H](O)C(C)(C)[C@@H]5CC[C@@]43C)[C@@H]2C1	inactive	> 46	> 46	inactive		inactive	inactive				
O=c1c2ccccc2oc2cc(O)c([C@@H]3COC[C@@H](CO)[C@@H](O)[C@@H](O)[C@H]3O)c(O)c12	inactive	> 46	> 46	inactive	inactive	inactive	inactive	inactive			
CC(C)C[C@@H](CC(=O)N[C@@H](CCC(=O)O)CC(=O)O)NC(=O)[C@@H]1CNCC[C@H]1NC(=O)C[C@H](CCCN)NC(=O)C[C@H](CO)NC(=O)[C@@H]1CCCC[C@H]1N	inactive		> 46	inactive	inactive	inactive	inactive	inactive			
CC(C)C[C@@H](CC(=O)N[C@H](CC(=O)N[C@@H]1CCNC[C@H]1C(=O)N[C@H](CC(=O)N[C@@H](CCC(=O)O)CC(=O)O)Cc1ccccc1)C(C)C)NC(=O)[C@@H]1CNCC[C@H]1N	31.6 µM (active)		> 46	inactive	inactive	inactive	inactive	inactive			
CC(C)[C@@H](CC(=O)N[C@@H]1CCNC[C@H]1C(=O)N[C@H](CC(=O)N[C@@H](CCC(=O)O)CC(=O)O)Cc1c[nH]c2ccccc12)NC(=O)C[C@H](Cc1ccccc1)NC(=O)[C@@H]1CNCC[C@H]1N	31.6 µM (active)		> 46	inactive	inactive	inactive	inactive	inactive			
CC(C)C[C@@H](CC(=O)N[C@@H](CCCN)CC(=O)N[C@@H]1CCCC[C@H]1C(=O)N[C@H](CC(=O)N[C@@H](CCC(=O)O)CC(=O)O)Cc1c[nH]c2ccccc12)NC(=O)[C@@H]1CNCC[C@H]1N	inactive		> 46	inactive	inactive	inactive	inactive	inactive			
CC(C)=CCC/C(C)=C/COc1c2ccoc2cc2oc(=O)ccc12	0.316 µM (active)	> 46	> 46			0.0316 µM (active)	0.01 µM (active)	0.0631 µM (active)			
CC(C)[C@@H](CC(=O)N[C@@H]1CCNC[C@H]1C(=O)N[C@H](CC(=O)N[C@@H](CCC(=O)O)CC(=O)O)Cc1c[nH]c2ccccc12)NC(=O)C[C@H](Cc1ccccc1)NC(=O)[C@@H]1CCCC[C@H]1N	31.6 µM (active)		> 46	inactive	inactive	inactive	inactive	inactive			
O=c1ccn([C@H]2O[C@H](CO)[C@@H](O)[C@@H]2O)c(=O)[nH]1	inactive	> 46		inactive	inactive	inactive		inactive			
O=c1c(O)c(-c2ccc(O)c(O)c2)oc2ccccc12	0.251 µM (active)	> 46	> 46						inactive		
CC(C)[C@@H](CC(=O)N[C@@H]1CCNC[C@H]1C(=O)N[C@H](CC(=O)N[C@@H](CCC(=O)O)CC(=O)O)Cc1ccccc1)NC(=O)C[C@H](Cc1c[nH]c2ccccc12)NC(=O)[C@@H]1CCCC[C@H]1N	39.8 µM (active)		> 46	inactive	inactive	inactive		inactive			
CC(C)[C@@H](CC(=O)N[C@@H]1CCNC[C@H]1C(=O)N[C@H](CC(=O)N[C@@H](CCC(=O)O)CC(=O)O)Cc1ccccc1)NC(=O)C[C@H](CO)NC(=O)[C@@H]1CCCC[C@H]1N	inactive		> 46	inactive	inactive	inactive	inactive	inactive			
